PubChem BioAssay (Tox21)
Records with an inconclusive call do not appear. Active and inactive are the calls of the source. Calls come from the whole dose curve.

Tested on: not listed separately
Assay: Nuclear factor erythroid 2-related factor 2/antioxidant responsive element (Nrf2/ARE) small molecule agonists: luciferase reporter gene qHTS assay in human keratinocytes (AID 1919969); note: potency is the fitted concentration of half-maximal effect
Conditions: KeratinoSens HaCaT ARE-luciferase, luminescence, 24 h; series mostly up to 92.4 µM; activity, positive = activation: at the top concentration
% is set by controls: 0 for no effect and ±100 for the full control effect.
Note: nearly all actives have a fitted effect of over 35% in size.

| SMILES | Potency | activity, positive = activation |
| --- | --- | --- |
| COc1ccc(C(=O)c2ccc(OC)cc2O)c(O)c1 | 69.1 µM (active) |  |
| CC(C)c1ccc(C(=O)N=C(N)N)cc1S(C)(=O)=O |  | -8.58% [at 42.5 µM] (inactive) |
| Cc1ccc(N(CC2=NCCN2)c2cccc(O)c2)cc1 |  | 19.2% [at 42.5 µM] (inactive) |
| CCC(C(=O)OCCN(CC)CC)c1ccccc1 (stereo not given) |  | -8.69% [at 42.5 µM] (inactive) |
| COC(=O)c1cccc(Cl)c1 |  | 0.325% (inactive) |
| Cc1cccc(C(C)(C)C)c1O |  | 5.89% (inactive) |
| Cc1cn[nH]c1 |  | 0.942% [at 42.5 µM] (inactive) |
| CCCCCCCCCCCCCCCCCCOS(=O)(=O)O |  | -35% (inactive) |
| C[Si](C)(CCCN)O[Si](C)(C)CCCN |  | -17.4% (inactive) |
| CCCCCCCCCCCCOC(=O)c1ccc(O)cc1 |  | -41.1% (inactive) |
| O=C1N(c2ccccc2)c2ccccc2C1(Cc1ccncc1)Cc1ccncc1 |  | 0.335% [at 42.5 µM] (inactive) |
| CCC(C=O)CC |  | -9.28% (inactive) |
| Cc1ccc2c(Cl)cc(Cl)c(O)c2n1 |  | 7.54% [at 42.5 µM] (inactive) |
| COc1ccc(CN(CCN(C)C)c2ncccn2)cc1 |  | -5.56% [at 42.5 µM] (inactive) |
| CCN1CCCC1CN (stereo not given) |  | 3.49% [at 42.5 µM] (inactive) |
| O=C1C(CCS(=O)c2ccccc2)C(=O)N(c2ccccc2)N1c1ccccc1 (stereo not given) |  | -2.29% [at 42.5 µM] (inactive) |
| C/C(=N/NC(=O)c1ccncc1)C(=O)O |  | -3.94% [at 42.5 µM] (inactive) |
| O=C1Nc2cc(Cl)ccc2Oc2ccccc21 |  | 9.18% [at 42.5 µM] (inactive) |
| Clc1ccc2c(c1)CCc1cccnc1C2=C1CCNCC1 |  | -37.1% [at 42.5 µM] (inactive) |
| CCC(=O)c1c(O)cc(O)cc1O |  | -0.202% [at 42.5 µM] (inactive) |

| SMILES | Potency | activity, positive = activation |
| --- | --- | --- |
| CC(C)(O)c1ccc(CNC(=O)c2cccnc2Oc2ccc(F)cc2)cc1 |  | -13.1% (inactive) |
| COc1ccc2c(c1)C(=O)N(CCc1ccc(S(=O)(=O)NC(=O)NC3CCCCC3)cc1)C(=O)C2(C)C |  | -10.8% [at 42.5 µM] (inactive) |
| CCCCCCCCN(C)CCCCCCCC |  | -1.22% (inactive) |
| CC(C)(C)C(=O)O |  | -5.7% (inactive) |
| OCCCCC(O)CO (stereo not given) |  | -2.07% (inactive) |
| Cc1ccc(-n2[nH]c(C)c(N=Nc3cccc(-c4cccc(C(=O)O)c4)c3O)c2=O)cc1C |  | -31.6% [at 42.5 µM] (inactive) |
| CN(C)CC/C=C1/c2ccccc2COc2ccc(CC(=O)O)cc21 |  | 1.24% [at 42.5 µM] (inactive) |
| C=Cc1ccccc1C=C |  | -1.07% [at 240 µM] (inactive) |
| COc1ccc(/C=C/S(=O)(=O)NC(=O)c2ccc(C)cc2Cl)cc1 |  | -5.8% (inactive) |
| O=C=NCc1cccc(CN=C=O)c1 |  | -9.19% [at 19 µM] (inactive) |
| Cc1cc(S(=O)(=O)O)c(N)cc1Cl |  | -8.46% (inactive) |
| Nc1ccc(S(=O)(=O)Nc2ccccc2)cc1 |  | 0.711% [at 42.5 µM] (inactive) |
| O=Cc1ccc(F)c(Br)c1 |  | 1.54% (inactive) |
| Cc1nc2ccccc2n1Cc1ccc(Cl)cc1 |  | 7.03% [at 42.5 µM] (inactive) |
| CCC(CO)(CO)COCC(CC)(CO)CO |  | -0.367% (inactive) |
| CC(C)OC(=O)c1ccccc1 |  | -6.61% (inactive) |
| C[N+]1(CC2COC(c3ccccc3)(C3CCCCC3)O2)CCCCC1 (stereo not given) |  | 2.42% [at 42.5 µM] (inactive) |
| Nc1ccccc1O | 47.9 µM (active) |  |
| C=CC(=O)OCCOCCOC(=O)C=C | 24.4 µM (active) |  |
| OCC(CO)(CO)COCC(CO)(CO)CO |  | -11.2% (inactive) |

Biological target: Gonadotropin-releasing hormone receptor (Homo sapiens) (UniProt P30968)
Assay: Human gonadotropin-releasing hormone receptor (GnRHR) small molecule agonists, calcium flux assay in GnRHR-HEK293 cells (AID 1920063)
Conditions: calcium flux fluorescence, agonist mode; series mostly up to 57.6 µM; activity change: at the top concentration
Summary of the method: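 GnRHR-HEK293, 1500 cells/well, 18 h 37 C/5% CO2; Ca dye 1 h 37 C; cpd pinned (DMSO), agonist mode; kinetic FL 480/540, 3 min, 1 s reads; 15 conc, n=3.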

Gonadotropin-releasing hormone receptor (Homo sapiens), sequence (P30968 whole entry, looked up): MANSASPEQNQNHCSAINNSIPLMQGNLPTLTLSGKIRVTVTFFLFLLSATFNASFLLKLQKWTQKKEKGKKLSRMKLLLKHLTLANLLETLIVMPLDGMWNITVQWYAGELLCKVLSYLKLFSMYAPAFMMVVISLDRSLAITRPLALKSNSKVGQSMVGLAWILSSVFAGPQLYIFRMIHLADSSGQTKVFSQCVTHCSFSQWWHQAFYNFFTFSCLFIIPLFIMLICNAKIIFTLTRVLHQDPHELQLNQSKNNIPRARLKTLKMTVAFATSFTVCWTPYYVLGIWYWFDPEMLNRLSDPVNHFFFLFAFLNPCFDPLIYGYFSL

| SMILES | activity change |
| --- | --- |
| COc1ccc(C(=O)c2ccc(OC)cc2O)c(O)c1 | 1.27% (inactive) |
| CC(C)c1ccc(C(=O)N=C(N)N)cc1S(C)(=O)=O | 1.18% [at 26.4 µM, stronger effect = higher value] (inactive) |
| Cc1ccc(N(CC2=NCCN2)c2cccc(O)c2)cc1 | -1.86% [at 26.4 µM, stronger effect = higher value] (inactive) |
| CCC(C(=O)OCCN(CC)CC)c1ccccc1 (stereo not given) | 9.27% [at 26.4 µM, stronger effect = higher value] (inactive) |
| COC(=O)c1cccc(Cl)c1 | -0.311% (inactive) |
| Cc1cccc(C(C)(C)C)c1O | 1.25% (inactive) |
| Cc1cn[nH]c1 | -0.634% [at 26.4 µM, stronger effect = higher value] (inactive) |
| CCCCCCCCCCCCCCCCCCOS(=O)(=O)O | 17.3% (inactive) |
| C[Si](C)(CCCN)O[Si](C)(C)CCCN | 1.6% (inactive) |
| CCCCCCCCCCCCOC(=O)c1ccc(O)cc1 | -1.8% (inactive) |
| O=C1N(c2ccccc2)c2ccccc2C1(Cc1ccncc1)Cc1ccncc1 | -0.372% [at 26.4 µM, stronger effect = higher value] (inactive) |
| CCC(C=O)CC | 0.479% (inactive) |
| Cc1ccc2c(Cl)cc(Cl)c(O)c2n1 | -1.13% [at 26.4 µM, stronger effect = higher value] (inactive) |
| COc1ccc(CN(CCN(C)C)c2ncccn2)cc1 | 0.42% [at 26.4 µM, stronger effect = higher value] (inactive) |
| CCN1CCCC1CN (stereo not given) | -0.854% [at 26.4 µM, stronger effect = higher value] (inactive) |
| O=C1C(CCS(=O)c2ccccc2)C(=O)N(c2ccccc2)N1c1ccccc1 (stereo not given) | -0.996% [at 26.4 µM, stronger effect = higher value] (inactive) |
| C/C(=N/NC(=O)c1ccncc1)C(=O)O | -0.261% [at 26.4 µM, stronger effect = higher value] (inactive) |
| O=C1Nc2cc(Cl)ccc2Oc2ccccc21 | 5% [at 26.4 µM, stronger effect = higher value] (inactive) |
| Clc1ccc2c(c1)CCc1cccnc1C2=C1CCNCC1 | 2.29% [at 26.4 µM, stronger effect = higher value] (inactive) |
| CCC(=O)c1c(O)cc(O)cc1O | -0.895% [at 26.4 µM, stronger effect = higher value] (inactive) |

| SMILES | activity change |
| --- | --- |
| CC(C)(O)c1ccc(CNC(=O)c2cccnc2Oc2ccc(F)cc2)cc1 | 0.758% (inactive) |
| COc1ccc2c(c1)C(=O)N(CCc1ccc(S(=O)(=O)NC(=O)NC3CCCCC3)cc1)C(=O)C2(C)C | -0.776% [at 26.4 µM, stronger effect = higher value] (inactive) |
| CCCCCCCCN(C)CCCCCCCC | 2.05% (inactive) |
| CC(C)(C)C(=O)O | 0.0779% (inactive) |
| OCCCCC(O)CO (stereo not given) | 0.681% (inactive) |
| Cc1ccc(-n2[nH]c(C)c(N=Nc3cccc(-c4cccc(C(=O)O)c4)c3O)c2=O)cc1C | -1.11% [at 26.4 µM, stronger effect = higher value] (inactive) |
| CN(C)CC/C=C1/c2ccccc2COc2ccc(CC(=O)O)cc21 | -1.35% [at 26.4 µM, stronger effect = higher value] (inactive) |
| C=Cc1ccccc1C=C | -0.398% [at 150 µM, stronger effect = higher value] (inactive) |
| COc1ccc(/C=C/S(=O)(=O)NC(=O)c2ccc(C)cc2Cl)cc1 | -0.673% (inactive) |
| O=C=NCc1cccc(CN=C=O)c1 | -0.327% [at 11.8 µM, stronger effect = higher value] (inactive) |
| Cc1cc(S(=O)(=O)O)c(N)cc1Cl | 0% (inactive) |
| Nc1ccc(S(=O)(=O)Nc2ccccc2)cc1 | -0.357% [at 26.4 µM, stronger effect = higher value] (inactive) |
| O=Cc1ccc(F)c(Br)c1 | 0.0932% (inactive) |
| Cc1nc2ccccc2n1Cc1ccc(Cl)cc1 | 0.24% [at 26.4 µM, stronger effect = higher value] (inactive) |
| CCC(CO)(CO)COCC(CC)(CO)CO | 0.429% (inactive) |
| CC(C)OC(=O)c1ccccc1 | -0.032% (inactive) |
| C[N+]1(CC2COC(c3ccccc3)(C3CCCCC3)O2)CCCCC1 (stereo not given) | -0.508% [at 26.4 µM, stronger effect = higher value] (inactive) |
| Nc1ccccc1O | -2.36% (inactive) |
| C=CC(=O)OCCOCCOC(=O)C=C | -2.01% (inactive) |
| OCC(CO)(CO)COCC(CO)(CO)CO | 0.78% (inactive) |
